mcGAS inh – cyclic GMP-AMP synthase inhibitors, mouse, primary biochemical chemiluminescence; recombinant cGAS, Kinase-Glo ATP depletion luminescence; inhibition, % at 12.5 µM; 160,000 compounds, 0.15% hits; AID 1259399, 2018;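 note: 0% = negative control wells and 100% = reference inhibitor with no enzyme activity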
hcGAS inh – Primary biochemical luminescence assay for human cyclic GMP-AMP synthase inhibitors; recombinant h-cGAS, ATP depletion, Kinase-Glo luminescence; inhibition, % at 12.5 µM; 290,000 compounds, 0.081% hits;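 note: 0% = vehicle reaction and 100% = reaction without DNA for no activity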
Target sequence (Q8N884 whole entry, looked up): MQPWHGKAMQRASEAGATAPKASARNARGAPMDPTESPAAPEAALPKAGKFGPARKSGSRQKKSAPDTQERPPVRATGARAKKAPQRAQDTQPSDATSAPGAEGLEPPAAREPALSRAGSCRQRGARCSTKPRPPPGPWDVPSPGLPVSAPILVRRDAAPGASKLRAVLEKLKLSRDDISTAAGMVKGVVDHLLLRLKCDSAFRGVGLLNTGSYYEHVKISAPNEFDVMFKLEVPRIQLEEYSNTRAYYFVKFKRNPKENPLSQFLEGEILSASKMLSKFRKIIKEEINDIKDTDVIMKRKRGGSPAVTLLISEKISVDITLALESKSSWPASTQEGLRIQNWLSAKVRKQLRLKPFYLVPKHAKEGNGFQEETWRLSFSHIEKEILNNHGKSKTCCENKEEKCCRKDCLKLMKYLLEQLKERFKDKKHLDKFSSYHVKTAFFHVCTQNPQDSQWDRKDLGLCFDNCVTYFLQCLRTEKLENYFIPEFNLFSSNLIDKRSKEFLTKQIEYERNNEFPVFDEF
NPYLR7 agonist – agonists of mosquito NPYLR7 receptor, primary screen, cell-based, Aedes aegypti, calcium fluorescence, mosquito biting behavior; Aedes aegypti neuropeptide Y-like receptor 7 (NPYLR7); HEK293T NPYLR7/Galpha15, GCaMP6s calcium fluorescence; activation, % at 10 µM; 270,000 compounds, 0.15% hits; AID 1259423, 2018; in the data active = activation above about 40%;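 note: 0% = vehicle and 100% = reference agonist at the receptor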
The depositor's hits bear a star; nt = not tested or not shown; + = active, no number; ! = not confirmed by another sample. In the library only some 0.24% were active in any assay of this set; here they are far more common. Cut-off read from the data, not from the text of the source, unless noted: active = inhibition above about 40%; inactive = the rest.

SMILES	mcGAS inh	hcGAS inh	NPYLR7 agonist
COc1ccc(C)cc1NC(=O)Cn1cnc2cc(Cl)ccc2c1=O	nt	-4.3	-4.4
COc1ccc(Br)cc1C1C(C#N)C(=N)SC(=N)C1C#N (stereo not drawn)	16.8	4.3	3.7
O=[N+]([O-])c1c[n+]([O-])n(-c2ccc3c(c2)OCCO3)n1	-7.6	-1.5	1.9
N=C1/C(=C\c2ccc(Br)o2)C(=O)N=C2SC(Cc3cccs3)=NN12	nt	33.3	-2.7
N#CC1C(=N)SC(=N)C(C#N)C1c1ccc(F)cc1F (stereo not drawn)	23.8	18.5	0.4
COc1cc(-c2nc3n(n2)C(c2ccc(O)cc2)C(C(N)=O)=C(C)N3)cc(OC)c1OC (stereo not drawn)	nt	-1.2	51.2*
C[C@@H](C(=O)Nc1nc2ccccc2[nH]1)N1C(=O)c2ccncc2C1=O	nt	-3.7	2.5
CCCC1Oc2ccccc2C(=O)N(CC(=O)c2cc(C)ccc2OC)C1=O (stereo not drawn)	-4.7	-2.7	-8.9
N#CC(C#N)=C1C=C2CC(=NCc3ccccc3)CCC2CC1 (stereo not drawn)	nt	-3.5	35.9
CC(=O)C1=NN(c2ccccc2)C2C(=O)N(c3ccc(Br)cc3)C(=O)C12 (stereo not drawn)	-2.6	-0.1	5.3
Cc1ccccc1Cn1cc(C(=O)NCCc2cccc(C(F)(F)F)c2)nn1	-4.5	-0.2	10.3
COCc1cc(C)nc(N/N=C\c2cc(I)c(OC)c(OC)c2)c1C#N	-4.6	-2.9	-1.9
O=C(CCl)Nc1ccc(Cl)cc1[N+](=O)[O-]	13.6	-4.9	-1.2
Cc1nn(C)c(Cl)c1/C=C1/CCCc2c1nc1ccccc1c2C(=O)O	-8.5	1.9	56.8*
O=C(NCCCc1ccccc1)c1ccc(-c2cc(-c3ccccc3)n[nH]2)cc1	-4.4	0.7	nt
Cc1ccccc1C(C)NC(=O)c1ccc(OCc2nccn2C)cc1 (stereo not drawn)	nt	-8.0	2.0
CCCOc1cc(S(=O)(=O)N(C)C)ccc1Cl	-6.7	-7.5	7.6
CCn1cc(C(CC(=O)NCc2ccc3c(c2)OCO3)c2cc(OC)cc(OC)c2)c2ccccc21 (stereo not drawn)	0.6	3.0	2.9
COc1ccc(C=C(C#N)c2nc(-c3ccc(F)cc3)cs2)cc1O	-4.0	-5.5	14.4
COc1ccc(C=CC(=O)c2ccc(C)o2)cc1OC	nt	-2.9	3.5
CCCCN(C)C1=CC2=CC(=C(C#N)C#N)CCC2CC1 (stereo not drawn)	-4.9	-8.9	+
C=CCO[C@H]1[C@H](NC(=O)CSC)c2ccccc2C12CCN(Cc1cccc3cnccc13)CC2	-13.1	-8.8	17.8
CCCS(=O)(=O)N1CCN=C1SCc1cc(C)ccc1C	-7.0	-8.4	8.9
Cc1nc2c(C(=O)N3CCCN(CC4CC4)C(C(C)C)C3)cccc2[nH]1 (stereo not drawn)	nt	-4.4	4.5
Cc1cc(C)c2oc3c(c(=O)c2c1)C(c1cccc(O)c1)N(Cc1cccnc1)C3=O (stereo not drawn)	-11.1	-8.2	5.5
SMILES	mcGAS inh	hcGAS inh	NPYLR7 agonist
CC1=NN(c2ccc(Cl)c(C(=O)O)c2)C(=O)/C1=C\c1ccc(Br)c([N+](=O)[O-])c1	50.3*	7.4	4.5
Cc1ccnc(SCc2cc(=O)c(OC(=O)Cc3cccc4ccccc34)co2)n1	59.9*	5.6	13.8
Cc1cc(C)nc(SCc2cc(=O)c(OC(=O)Cc3cccc4ccccc34)co2)n1	68.2*	12.5	-8.8
COc1ccccc1C=C1Oc2cc(O)ccc2C1=O	nt	-5.3	17.4
CN1C(=S)N(CCCN2CCOCC2)C(=O)/C1=C/c1ccc(N(C)C)cc1	-9.0	-7.9	59.8*
Cc1cc(C)nc(SCc2cc(=O)c(OC(=O)C3c4ccccc4Oc4ccccc43)co2)n1	92.8*	-2.4	-6.4
COC(=O)C1CCN(S(=O)(=O)c2c(F)cc(F)cc2Br)CC1	nt	-7.8	88.3*
CCC(CO)[n+]1c(C)cc(C=C2Sc3ccccc3N2Cc2ccccc2)cc1C (stereo not drawn)	nt	6.8	150.5*
CC[n+]1c(-c2ccccc2)c2cc(N)ccc2c2ccc(N)cc21	nt	55.8*!	-4.6
CC(C)N1C(=O)C(=Cc2ccc(O)cc2)SC1=S	-8.3	-8.1	5.1
Nc1c(O)ccc2c1C(=O)c1ccccc1C2=O	-5.6	-7.1	1.9
CC1(C)OC2OC(C(O)c3cc(O)c4c(c3O)C(=O)c3ccccc3C4=O)C(C)(O)C2O1 (stereo not drawn)	nt	24.3	105.8*
COCCN(Cc1ccc(C)cc1)CC(O)COCC(C)C (stereo not drawn)	90.1*	1.2	17.8
CCOC(=O)C(C#N)=Cc1ccc(F)cc1	nt	-2.6	-0.6
O=C(O)c1cc(Br)nn1-c1ccc(F)cc1	nt	-3.4	-3.5
O=C1/C(=C/c2cccc(F)c2)Oc2c1ccc(O)c2CN1CCN(CCO)CC1	2.3	8.5	57.5*
N#CC1C(=N)Oc2cc(O)ccc2C1c1ccc(Br)cc1 (stereo not drawn)	nt	-1.8	0.1
COc1ccc(Cl)cc1NC(=O)/C(C#N)=C/c1coc2ccc(C)cc2c1=O	nt	11.2	49.6*
O=C(NC(c1ccc(Br)cc1)C1CCC1)c1ccc(=O)n(-c2ccccc2)n1 (stereo not drawn)	-17.2	-5.5	-1.6
Cc1cc(O)c(CN2CCCC2)c2c1C(=O)/C(=C/c1cc3ccccc3o1)O2	-2.2	-2.9	57.2*
CC(C)NC(=O)C(C#N)=Cc1ccc(Cl)cc1Cl	10.3	-1.4	-0.2
CN1C[C@@H]2CC[C@H](CC1=O)N2S(=O)(=O)N1CCOCC1	nt	-2.3	0.3
N=C1/C(=C\c2ccco2)C(=O)N=C2SC(Cc3cccs3)=NN12	nt	52.0*	-1.8
CCOC(=O)CCC(=O)N1CCN(C(=O)c2cc3ccoc3n2Cc2ccc(C)cc2)CC1C (stereo not drawn)	-2.9	-3.8	8.2
O=C1OC23CCC(CC2)N(CCO)C3CN1Cc1ccccc1 (stereo not drawn)	-8.9	-1.9	2.2
SMILES	mcGAS inh	hcGAS inh	NPYLR7 agonist
COc1cc(C=C(C#N)S(=O)(=O)c2cc(Br)ccc2Br)cc(OC)c1	nt	-4.8	9.7
COc1ccc(S(=O)(=O)NCC2CCCN(C(=O)CSc3ccccc3)C2)cc1 (stereo not drawn)	1.3	-6.9	49.7*!
CC(C)(C)c1ccc(S(=O)(=O)N2CCC(C(=O)NC3CCCC[C@H]3NC(=O)c3ccccc3)CC2)cc1 (stereo partly drawn)	1.6	1.2	6.7
CN(Cc1cc(-c2ccccc2)no1)CC1CCOC1 (stereo not drawn)	nt	-6.8	0.9
O=C1C(=Cc2ccc(OC(F)F)cc2OC(F)F)Oc2cc(O)ccc21	nt	-4.6	41.4*
Cc1ccsc1C(O)c1nnc(Nc2c(C)cccc2C)s1 (stereo not drawn)	-2.4	-1.1	3.2
Cc1cc(C(=O)Cn2cc(S(=O)(=O)N3CCCC3)ccc2=O)c(C)n1Cc1ccco1	-5.6	-4.8	11.9
O=C1C=CC(=NS(=O)(=O)c2ccc3ccccc3c2)C=C1Br	nt	-4.9	-4.1
CCOC(=O)c1c(-c2ccccc2)csc1N=Cc1nc(-c2ccccc2)oc1O	-8.5	-5.7	96.6*
CN1CCN(Cc2c(O)ccc3c2O/C(=C\c2cc4cc(Br)ccc4o2)C3=O)CC1	-4.9	-3.5	61.9*
O[C@@H]1CN(c2cnc3ccccc3n2)CC[C@H]1c1ccc2c(c1)OCO2	-7.5	-0.5	-2.3
CC(C)CN(Cc1ccsc1)CC(O)COc1ccc(Cl)cc1 (stereo not drawn)	-4.1	-6.0	6.3
CCOC(=O)c1sc(NC(=O)CSc2nnc(C)s2)c(C(=O)OCC)c1C	61.3*	-4.3	-3.8
COCCN(Cc1ccc(OC)cc1)CC(O)COC(C)C (stereo not drawn)	-5.2	-3.1	44.8
